Values joined by “and” are separate entries in the source; they are usually repeats but may differ in a detail not shown here. Equal values may be shown once. The panel holds about 83,000 compounds, 20% with a hit somewhere; the sample as a whole holds those more often.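 The test compound was applied at a single concentration to cells in 96-well plates for 48 hours, and percent growth was recorded.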 Active and inactive are the calls of the source. How the source made its calls: active means growth percent below 10; inactive means the rest.

In the test the test system is MDA-MB-468 breast. The test is described as follows: NCI-60 one-dose screen, 48 h (100 = growth as untreated, 0 = no growth, -100 = all killed). To be noted: 10 µM unless noted.
As for `C[CH2][Pb]([CH2]C)([CH2]C)[O]C(=O)COc1ccccc1`, the growth is 9.74% (active). The figure for `C=CC[PH+](c1ccccc1)c1ccccc1.C=CC[PH+](c1ccccc1)c1ccccc1.[Cl][Pt][Cl]` is -20.5% (active); for `COC(=O)C12CC(NC(=O)c3csc([C@@H](C[C@H](C(C)C)N(C)C(=O)[C@@H](NC(=O)[C@H]4CCCCN4C)C(C)C)OC(C)=O)n3)(C1)C2` it is 42.5% (inactive); for `CCN1C(=O)C(=C/C=C/c2ccccc2)C(=O)N(CC)C1=O` it is 93.1% (inactive).

With `Oc1c(O)c(Cl)c(Cl)c(Cl)c1Cl`, the growth was 74.2% (inactive). The result for `COC(=O)[C@@H](C)C[C@H](Cc1ccc(F)cc1)NC(=O)c1csc([C@@H](C[C@H](C(C)C)N(C)C(=O)[C@@H](NC(=O)[C@H]2CCCCN2C)C2CC2)OC(C)=O)n1` reads 22.5% (inactive).

As for `O=NN1CCCCC1`, the growth was 106% (inactive). The result for `N#CC1(C#N)C(c2ccc(N(CCCl)CCCl)cc2)OC23CCCCC2C1(C#N)C(=N)O3` (stereo not given) reads 56.5% (inactive); that for `C/C=C/CC(C)C(O)[C@H](NC(=O)[C@@H]1CCCN1C(=O)C(C)(C)NC(=O)CCCCCCCCC)C(=O)N[C@@](C)(CC)C(=O)N[C@@H](CCC(N)=O)C(=O)N[C@H](CCC(N)=O)C(=O)NC(C)(C)C(=O)NC(C)(C)C(=O)N[C@@H](CCC(N)=O)C(=O)N[C@H](CC(C)C)C(=O)N[C@H](CO)CC(C)C` (stereo not given in full), -53.4% (active) and 16.1% (inactive); that for `CN(C)C(=O)Oc1ccc(Br)cc1`, 98.6% (inactive). The figure for `CC(=O)OCC1O[C@@H]([S-])C(OC(C)=O)[C@H](OC(C)=O)[C@@H]1OC(C)=O.[Au+].c1ccc(CN2[CH-]N(Cc3ccccc3)C(c3ccccc3)=C2c2ccccc2)cc1` is -61.7% (active); for `Nc1cccc(CC(=O)Nc2ccc(S(=O)(=O)F)cc2)c1` it is 90.2% (inactive); for `O=S(=O)(F)c1ccc(Cl)cc1` it is 121% (inactive).

Take `COc1cc(OC)c(S(=O)(=O)N(CCCl)CCCl)cc1C(=O)/C=C/c1ccc(Cl)cc1`: the growth was 47.6% (inactive). As to `CN[C@@]1(c2ccccc2Cl)CCCC[C@@H]1NCC1CCCO1` (stereo not given in full), the growth was 96.3% (inactive). The result for `C/C=C/CC(C)C(O)[C@H](NC(=O)[C@@H]1CCCN1C(=O)C(C)(C)NC(=O)CCCCCCCCC)C(=O)N[C@@](C)(CC)C(=O)N[C@@H](CCC(N)=O)C(=O)N[C@H](CCC(N)=O)C(=O)NC(C)(C)C(=O)N[C@@](C)(CC)C(=O)N[C@@H](CCC(N)=O)C(=O)N[C@H](CC(C)C)C(=O)N[C@H](CO)CC(C)C` (stereo not given in full) reads 99.2% (inactive) and -78.2% (active).

On to `O=[N+]([O-])c1ccc(OCc2ccc(S(=O)(=O)F)c(Cl)c2)c(Cl)c1`, for which the growth was 121% (inactive).

`NC1CCc2cc(O)c(O)cc2C1` (stereo not given): the growth was 66% (inactive). As for `COC(=O)[C@@H](C)C[C@H](Cc1ccccc1)NC(=O)c1nc([C@@H](C[C@H](C(C)C)N(C)C(=O)[C@@H](NC(=O)[C@H]2CCCCN2C)C(C)C)OC(C)=O)sc1C`, the growth was 53.2% (inactive). The figure for `O=C(Nc1ccc([As]=[As]c2ccc(NC(=O)c3ccccc3)cc2)cc1)c1ccccc1` (stereo not given) is -74.8% (active); for `C=C[Se]CC(=O)/C=C/c1ccccc1` it is 85.6% (inactive). With `Nc1c(Cl)c(Cl)nc(C(=O)O)c1Cl`, the growth is 107% (inactive). The figure for `COc1ccc2c(c1)c(-c1nc(-c3cn(C)c4ncccc34)cs1)cn2CCN1CCOCC1` is 45.8% (inactive).

Turning to `CN1C(=O)C23CC4(C56CC78SSC(CO)(C(=O)N7C5Nc5ccccc56)N(C)C8=O)c5ccccc5NC4N2C(=O)C1(CO)SS3` (stereo not given), the growth was -81.7% (active). The figure for `c1cc2c(c3c1CCNC3)OCO2` is 87.4% (inactive). The figure for `C1CCC([PH+](C2CCCCC2)C2CCCCC2[PH+](C2CCCCC2)C2CCCCC2)CC1.[Au].[CH-]1CCCCC1CC1CCCC[N-]1` (stereo not given) is -61.8% (active); for `Oc1ccc2c3c1O[C@H]1c4[nH]c5ccccc5c4C[C@@]4(O)C(C2)N(CC2CC2)CC[C@]314` it is 90.5% (inactive). The result for `O=[N+]([O-])c1c(Br)sc(Br)c1[N+](=O)[O-]` reads 1.55% (active); that for `CC(=O)O[C@H]1CCC2(C)C(=CCC3C2CCC2(C)/C(=N/OC(=O)c4ccc(N(CCCl)CCCl)cc4)CCC32)C1` (stereo not given in full), 79.9% (inactive). With `Nc1nc([Se])c2ncn(C3OC(CO)C(O)C3O)c2n1` (stereo not given), the growth was 83.6% (inactive). For the compound `C#Cc1cccc(Nc2nc(Cl)nc3cc(NC(=O)CF)ccc23)c1`, the growth is 61.5% (inactive). The figure for `COc1ccc(/C=C\c2cc(OC)c(OC)c(OC)c2)c(NS(=O)(=O)c2ccc(C)cc2)c1O` is 23.2% (inactive); for `COc1cc(C=Nc2cccc(C(=O)O)c2)ccc1N(CCCl)CCCl` it is 46.6% (inactive).

Turning to `C[C@@H]1O[C@@H](O[C@H]2CC[C@@]3(C)[C@H](CCC4[C@@H]3C(O)C[C@]3(C)[C@@H](c5ccc(=O)oc5)CC[C@]43O)C2)[C@H](O)[C@H](O)[C@H]1O` (stereo not given in full), the growth is -59.8% (active).

`C=CCN1C(=O)C(CC)(CCC(C)C)C(=O)NC1=S` (stereo not given): the growth is 102% (inactive). Turning to `CCOP(=O)(OCC)C(=O)N(CC)CC`, the growth was 90.3% (inactive). The figure for `CCCCCN(CCCCC)CC(O)c1cc(Cl)ccc1OC` (stereo not given) is 57.7% (inactive). On to `CC1COC(=O)C1` (stereo not given), for which the growth is 106% (inactive). `COc1cccc2c1c(C(=O)C(=O)Nc1cc(C)no1)cn2Cc1ccc(F)cc1`: the growth was 48.4% (inactive). `Oc1cccc2cccnc12`: the growth is 25% (inactive) and 96.3% (inactive) and 106% (inactive).

For the origin of these results see PubChem BioAssay (NCI).
